Compound activity from PubChem BioAssay.
COUP-TFII inh = NR2F2 (human) inhibition, primary screen; P24468; HEK293T NGFI-A luciferase reporter, luminescence; inhibition, % at 8.6 µM; actives 0.7% (n = 370,000); AID 686940;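 active = inhibition above a per-plate cutoff, mean inhibition of test wells between control levels plus 3 SD, cut at about 38% in these data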;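 also: cells cotransfected with COUP-TFII expression vector driving the NGFI-A reporter; 0% = median of COUP-TF2 test wells and 100% = reporter-only cells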
Target sequence (P24468 whole entry, looked up): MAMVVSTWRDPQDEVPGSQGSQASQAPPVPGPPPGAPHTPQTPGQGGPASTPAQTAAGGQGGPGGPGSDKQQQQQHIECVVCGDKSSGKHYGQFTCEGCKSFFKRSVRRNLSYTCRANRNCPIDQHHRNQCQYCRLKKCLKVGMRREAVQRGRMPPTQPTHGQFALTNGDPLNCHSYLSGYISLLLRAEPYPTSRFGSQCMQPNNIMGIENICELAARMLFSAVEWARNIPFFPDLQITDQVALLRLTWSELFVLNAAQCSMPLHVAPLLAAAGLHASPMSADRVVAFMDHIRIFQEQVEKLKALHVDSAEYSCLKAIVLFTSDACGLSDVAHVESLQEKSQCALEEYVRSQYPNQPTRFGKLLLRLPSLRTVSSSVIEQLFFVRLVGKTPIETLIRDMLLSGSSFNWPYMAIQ
LRH-1 inv ag = NR5A2 inverse agonism in reporter assay. actives 0.13% (n = 360,000). O00482. HEK293T StAR-luciferase reporter, LRH-1 transfected, 24 h. inhibition, % at 3.6 µM;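 active = inhibition above the mean inhibition of all tested compounds plus 3 SD, cut at about 73% in these data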;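 also: 0% = DMSO wells and 100% = reporter-only cells lacking LRH-1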
NCOA2 inhibitor = human SRC2 (NCOA2) inhibition; actives 0.17% (n = 370,000); Q15596; AID 651957; HEK293 GAL4-SRC2 luciferase reporter, luminescence; inhibition, % at 9 µM;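 active = inhibition above the mean inhibition of all tested compounds plus 3 SD, set per campaign, cut at about 52% in these data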;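 also: 0% = DMSO treated cells and 100% = cells given Gossypol at 36 µM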
SRC1 inh = inhibitors of human steroid receptor coactivator 1 (SRC1); Q15788; HEK293 GAL4-SRC1 luciferase reporter, luminescence; inhibition, % at 3.6 µM; actives 0.12% (n = 360,000); AID 588354;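 active = inhibition above the campaign mean plus 3 SD, with each screening campaign given its own cutoff, cut at about 60% in these data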;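 also: 0% = DMSO treated cells and 100% = gossypol at 36 µM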
NCOA3 inh = inhibitors of human steroid receptor coactivator 3 (SRC3) | Q9Y6Q9 | HEK293 GAL4-SRC3 luciferase reporter, luminescence | inhibition, % at 3.6 µM | actives 0.17% (n = 360,000);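 active = inhibition above a per-campaign cutoff, the mean of all compounds plus 3 SD, cut at about 60% in these data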;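 also: 0% = DMSO-treated cells and 100% = gossypol-treated cells at 36 µM; higher means less SRC3-driven luciferase light from the GAL4 reporter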
VP16 Luc counter = inhibits VP16 reporter, flagging COUP-TFII antagonist hits. HEK293 Gal4-VP16 luciferase reporter, luminescence. AID 687007. actives 25% (n = 2,500). inhibition, % at 8.5 µM. shares compounds with COUP-TFII inh; in the data active = inhibition above about 13%
COUP-TFII conf = confirmation of human COUP-TFII (NR2F2) inhibitors | shares compounds with COUP-TFII inh | HEK293 NGFI-A luciferase reporter, luminescence | inhibition, % at 8.5 µM | actives 45% (n = 2,500) | AID 687008;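 active = mean inhibition over three repeats above a set limit taken from the earlier primary screen, cut at about 38% in these data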;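 also: 100% = cells given the luciferase reporter alone without the COUP-TF2 vector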
* hit, by the source's call. Compounds with a hit are over-represented: about 0.84% of the library has one in this group of screens.

What do the screens show for `COC(=O)[C@@]12CCCCC3=C1N(CCC3)C(=O)[C@H]2CC(=O)NCCCN1CCCC1=O`?
COUP-TFII inh: -17; NCOA2 inhibitor: -18

How did CNc1nc2c(c(=O)n(C)c(=O)n2C)n1Cc1ccccc1 do in these assays?
COUP-TFII inh: 41*; LRH-1 inv ag: 40; NCOA2 inhibitor: 10; SRC1 inh: 22; NCOA3 inh: 31; VP16 Luc counter: -3; COUP-TFII conf: 21

What do the screens show for `COc1cccc2c1C(=O)c1c(O)c3c(c(O)c1C2=O)C[C@@](O)(C(C)=O)C[C@@H]3O[C@H]1C[C@H](N)[C@H](O)[C@H](C)O1`?
COUP-TFII inh: 54*; LRH-1 inv ag: 99*; NCOA2 inhibitor: 27; SRC1 inh: 6; NCOA3 inh: 82*; VP16 Luc counter: 28*; COUP-TFII conf: 44*

Results for O=C(Nc1ccc(Cl)c(Cl)c1)c1cccc(S(=O)(=O)NCc2cccnc2)c1 ?
COUP-TFII inh: 53*; LRH-1 inv ag: 29; NCOA2 inhibitor: 16; SRC1 inh: 25; NCOA3 inh: 23; VP16 Luc counter: 0; COUP-TFII conf: 30

How did O=C(c1ccc(Cl)cc1)C1CCN(c2ncnc3sccc23)CC1 do in these assays?
COUP-TFII inh: 69*; VP16 Luc counter: 0; COUP-TFII conf: 56*

Results for COC(=O)[C@]12C=CCN1[C@H](c1ccc(C(F)(F)F)cc1)c1c(c3ccccc3n1S(=O)(=O)c1ccc(C)cc1)C2 ?
COUP-TFII inh: 7; NCOA2 inhibitor: 6

How did Cc1cc(C)n(-c2ccc(C(=O)Nc3cccc(S(=O)(=O)N(C)C)c3)cc2)n1 do in these assays?
COUP-TFII inh: 43*; LRH-1 inv ag: 16; NCOA2 inhibitor: 14; SRC1 inh: 13; NCOA3 inh: 34; VP16 Luc counter: 14*; COUP-TFII conf: 39*

Results for CCCN(CC1CC1)c1c2c(nc3ncnn13)CCCC2 ?
COUP-TFII inh: 20; NCOA2 inhibitor: 4

Results for CC1CCCCN1CCCNC(=O)c1ccc2c(c1)NC(=O)CN2C (centres undefined) ?
COUP-TFII inh: -2; LRH-1 inv ag: 27; NCOA2 inhibitor: -18; SRC1 inh: -7; NCOA3 inh: -2

How did COCC(C)n1c(C)cc(C(=O)CSc2nnnn2C2CCCC2)c1C (centres undefined) do in these assays?
COUP-TFII inh: 41*; LRH-1 inv ag: -3; NCOA2 inhibitor: 9; SRC1 inh: -2; NCOA3 inh: 7; VP16 Luc counter: -82; COUP-TFII conf: 23

How did O=C(COc1ccc(C(=O)c2ccccc2)cc1)Nc1cccnc1 do in these assays?
COUP-TFII inh: 66*; LRH-1 inv ag: 38; NCOA2 inhibitor: 19; SRC1 inh: -1; NCOA3 inh: 4; VP16 Luc counter: 6; COUP-TFII conf: 60*

Results for CCOc1ccc(-c2noc(CCC(=O)O)n2)cc1 ?
COUP-TFII inh: 82*; LRH-1 inv ag: 47; NCOA2 inhibitor: 73*; SRC1 inh: 29; NCOA3 inh: 43; VP16 Luc counter: 66*; COUP-TFII conf: 57*

How did NC(=O)N/N=C\c1cc(Br)ccc1O do in these assays?
COUP-TFII inh: -26; LRH-1 inv ag: 18; NCOA2 inhibitor: -4; SRC1 inh: -7; NCOA3 inh: -1

Results for O=[N+]([O-])c1ccc(Sc2cccc[n+]2[O-])c2nonc12 ?
COUP-TFII inh: 101*; LRH-1 inv ag: 90*; NCOA2 inhibitor: 93*; SRC1 inh: 89*; NCOA3 inh: 84*; VP16 Luc counter: 96*; COUP-TFII conf: 105*

Results for CC1=CC(=O)C(C(C)C)=C/C1=N\OS(=O)(=O)c1ccc(F)cc1 ?
COUP-TFII inh: 92*; VP16 Luc counter: 29*; COUP-TFII conf: 15

Results for Cc1cccc(Cn2cc(COC(=O)N3CCOCC3)nn2)c1 ?
COUP-TFII inh: -12; NCOA2 inhibitor: 1

What do the screens show for `CN(CC(=O)Nc1ccc(Cl)cc1)C(=O)c1cccc(S(=O)(=O)NCc2ccccc2)c1`?
COUP-TFII inh: 1; LRH-1 inv ag: 14; NCOA2 inhibitor: -4; SRC1 inh: -6; NCOA3 inh: 14
